# Several values for one entry are separate records, joined by “and”; a condition that tells them apart may be missing. Equal values may be shown once. Results filed as inconclusive are left out. A number with no mark means an inactive call. Activity calls are given as the source filed them. Calls come from the whole dose curve; as a rule, active = well fitted inhibition curve with a large enough effect; inconclusive = small, poorly fitted or top-dose-only effect; inactive = flat fitted curve, though single readings scatter.
# Legend:
# CRL-7250 = normal cell line; assay: Cytotoxic Profiling of Annotated Libraries Using Quantitative High-Throughput Screening (AID 1296008); conditions: Five cell lines viability, CellTiter-Glo ATP luminescence, 48-72 h; max response: active compounds read low; note: potency is the fitted concentration of half-maximal effect; for max response: % is set by controls: 0 for no effect and ±100 for the full control effect
# Procedure, shortened: (§1)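 Compounds were pin-transferred onto cells and incubated 48 or 72 hr at 37 degree Celsius, 95% humidity. CellTiter-Glo was added, plates sat 10 min at room temperature, then ATP-coupled luminescence was imaged as the viability read-out.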
# HEK293 = assay: as above; conditions: Five cell lines viability, CellTiter-Glo ATP luminescence, 48-72 h; max response: active compounds read low
# Procedure, shortened: as §1
# HaCat [1] = assay: as above; conditions: Five cell lines viability, CellTiter-Glo ATP luminescence, 48-72 h; max response: active compounds read low
# Procedure, shortened: as §1
# KB-3-1 = assay: as above; conditions: Five cell lines viability, CellTiter-Glo ATP luminescence, 48-72 h; max response: active compounds read low
# Procedure, shortened: as §1
# NIH3T3 = assay: as above; conditions: Five cell lines viability, CellTiter-Glo ATP luminescence, 48-72 h; max response: active compounds read low
# Procedure, shortened: as §1
# MCC-13 = assay: qHTS assay to identify novel small-molecules to repurpose for Merkel cell carcinoma treatment (AID 1296009); conditions: MCC and control cell lines, CellTiter-Glo viability, 72 h; series mostly up to 46 µM; note: potency is the fitted concentration of half-maximal effect
# Procedure, shortened: (§2)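 Cells exposed to NPC (8-point) and MIPE (11-point) compound dilutions for 72 hr at 37 degree celsius; viability read by CellTiter-Glo luminescence, normalized to no-cell and DMSO in-plate controls.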
# MKL-1 = assay: as above; conditions: MCC and control cell lines, CellTiter-Glo viability, 72 h; series mostly up to 46 µM
# Procedure, shortened: as §2
# MCC-26 = assay: as above; conditions: MCC and control cell lines, CellTiter-Glo viability, 72 h; series mostly up to 46 µM
# Procedure, shortened: as §2
# HACAT [2] = assay: as above; conditions: MCC and control cell lines, CellTiter-Glo viability, 72 h; series mostly up to 44.8 µM
# Procedure, shortened: as §2
# P94_40 = assay: qHTS profiling for inhibitors of Plasmodium falciparum proliferation (AID 504749);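 note: 0% = DMSO vehicle and full inhibition = artemisinin control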; conditions: P. falciparum in erythrocytes, SYBR Green DNA, 72 h; series mostly up to 28.7 µM
# Procedure, shortened: (§3)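 P. falciparum-infected erythrocytes (0.3% parasitemia, 2.5% hematocrit final) were exposed to compounds for 72 h at 37 C in 5% CO2, then lysed with SYBR Green buffer overnight at room temperature; parasite DNA fluorescence was normalized to artemisinin and DMSO controls.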
# PAD = assay: as above; conditions: P. falciparum in erythrocytes, SYBR Green DNA, 72 h; series mostly up to 28.7 µM
# Procedure, shortened: as §3
# PC15 = assay: as above; conditions: P. falciparum in erythrocytes, SYBR Green DNA, 72 h; series mostly up to 28.7 µM
# Procedure, shortened: as §3
# PC26 = assay: as above; conditions: P. falciparum in erythrocytes, SYBR Green DNA, 72 h; series mostly up to 28.7 µM
# Procedure, shortened: as §3
# PC49 = assay: as above; conditions: P. falciparum in erythrocytes, SYBR Green DNA, 72 h; series mostly up to 28.7 µM
# Procedure, shortened: as §3
# SC27B = assay: as above; conditions: P. falciparum in erythrocytes, SYBR Green DNA, 72 h; series mostly up to 28.7 µM
# Procedure, shortened: as §3
# TAB109 = assay: as above; conditions: P. falciparum in erythrocytes, SYBR Green DNA, 72 h; series mostly up to 28.7 µM
# Procedure, shortened: as §3
# TAB113 = assay: as above; conditions: P. falciparum in erythrocytes, SYBR Green DNA, 72 h; series mostly up to 28.7 µM
# Procedure, shortened: as §3
# TAB165 = assay: as above; conditions: P. falciparum in erythrocytes, SYBR Green DNA, 72 h; series mostly up to 28.7 µM
# Procedure, shortened: as §3
# W2 = assay: as above; conditions: P. falciparum in erythrocytes, SYBR Green DNA, 72 h; series mostly up to 28.7 µM
# Procedure, shortened: as §3
# Note: nearly all actives have a fitted effect of over 60% in size.
compound,measurement,setting,value
Nc1cc(C(F)(F)F)c(-c2cc(N3CCOCC3)nc(N3CCOCC3)n2)cn1,Potency,CRL-7250,2.06 µM (active)
same,Potency,HEK293,935 nM (active) and 2.31 µM (active)
same,Potency,HaCat [1],1.18 µM (active) and 1.64 µM (active)
same,Potency,KB-3-1,743 nM (active) and 1.46 µM (active)
same,Potency,NIH3T3,1.05 µM (active) and 2.59 µM (active)
same,Potency,MCC-13,2960 nM (active)
same,Potency,MKL-1,1.66 µM (active)
CCS(=O)(=O)c1cccc(-c2cc(C(=O)NC3CCN(C)CC3)c(C)c3[nH]c4ncc(C)cc4c23)c1,Potency,CRL-7250,1.28 µM (active)
same,Potency,HEK293,1.87 µM (active) and 2.02 µM (active)
same,Potency,HaCat [1],4.18 µM (active) and 1.61 µM (active)
same,Potency,KB-3-1,1.18 µM (active) and 904 nM (active)
same,Potency,NIH3T3,10.5 µM (active) and 5.7 µM (active)
same,Potency,MCC-26,4.69 µM (active)
same,Potency,MKL-1,0.132 µM (active)
C1=CCOCc2cc(ccc2OCCN2CCCC2)Nc2nccc(n2)-c2cccc(c2)OCC1,Potency,CRL-7250,8.33 µM (active)
same,Potency,HEK293,3.32 µM (active)
same,Potency,HaCat [1],4.69 µM (active)
same,Potency,KB-3-1,2.96 µM (active)
same,Potency,NIH3T3,7.43 µM (active)
same,Potency,MCC-26,9.35 µM (active)
C[C@@H]1CN(CC(=O)Nc2ccc3c(c2)Cc2cccc(-c4cc(=O)cc(N5CCOCC5)o4)c2S3)C[C@H](C)O1,max response,CRL-7250,-2.3%
same,Potency,HEK293,18.7 µM (active)
same,outcome,HaCat [1],inactive
same,max response,KB-3-1,-19.5%
same,Potency,HACAT [2],inactive
same,Potency,MCC-13,inactive
same,Potency,MCC-26,inactive
same,Potency,MKL-1,inactive
CN[C@H]1CCc2cc(OC)c(OC)c(OC)c2-c2ccc(OC)c(=O)cc21,Potency,CRL-7250,0.0148 µM (active)
same,Potency,HEK293,0.0015 µM (active)
same,max response,HaCat [1],-10.1%
same,Potency,KB-3-1,3.7 nM (active) and 46.1 nM (active)
same,Potency,MCC-13,20.9 nM (active)
CC(C)Nc1cc(C(F)(F)F)cc2nc(NC(=O)c3cccnc3)nn12,max response,CRL-7250,-10.3% and 1%
same,max response,HEK293,-16.8%
same,max response,HaCat [1],-1.8%
same,outcome,KB-3-1,inactive
same,max response,NIH3T3,3.06% and -1.67%
same,Potency,MCC-13,inactive
same,Potency,MCC-26,inactive
same,Potency,MKL-1,inactive
CC=CC1=C(C(=O)O)N2C(=O)[C@H](NC(=O)[C@H](N)c3ccc(O)cc3)[C@@H]2SC1,Potency,P94_40,inactive
same,Potency,PAD,inactive
same,Potency,PC15,inactive
same,Potency,PC26,inactive
same,Potency,PC49,inactive
same,Potency,SC27B,inactive
same,Potency,TAB109,inactive
same,Potency,TAB113,inactive
same,Potency,TAB165,inactive
same,Potency,W2,inactive
same,max response,CRL-7250,1.71%
same,max response,HEK293,-2.68%
same,max response,HaCat [1],-17%
same,max response,KB-3-1,1.31%
same,max response,NIH3T3,1.07%
same,Potency,MCC-13,inactive
same,Potency,MCC-26,inactive
same,Potency,MKL-1,inactive
Cc1c(CN2CCN(S(C)(=O)=O)CC2)sc2c(N3CCOCC3)nc(-c3cnc(N)nc3)nc12,Potency,CRL-7250,166 nM (active) and 259 nM (active)
same,Potency,HEK293,59 nM (active) and 326 nM (active)
same,Potency,HaCat [1],0.0418 µM (active)
same,Potency,KB-3-1,0.0833 µM (active)
same,Potency,NIH3T3,148 nM (active) and 517 nM (active)
same,Potency,MCC-26,0.833 µM (active)
CC[C@@H]1C(=O)N(C)c2cnc(Nc3ccc(C(=O)NC4CCC(N5CCN(CC6CC6)CC5)CC4)cc3OC)nc2N1C(C)C (stereo partly specified),Potency,CRL-7250,332 nM (active) and 14.6 µM (active)
same,Potency,HEK293,26.4 nM (active) and 20.6 nM (active) and 13 nM (active)
same,Potency,HaCat [1],0.059 µM (active)
same,Potency,KB-3-1,11.8 nM (active) and 4.6 nM (active)
same,Potency,NIH3T3,2.64 µM (active) and 1.46 µM (active) and 1.3 µM (active)
same,Potency,MCC-13,469 nM (active)
same,Potency,MKL-1,0.0743 µM (active)
CCc1c2c(nc3ccc(O)cc13)-c1cc3c(c(=O)n1C2)COC(=O)[C@]3(O)CC,Potency,CRL-7250,651 nM (active) and 2.64 µM (active)
same,Potency,HEK293,14.6 nM (active) and 16.6 nM (active)
same,Potency,HaCat [1],58 nM (active) and 105 nM (active)
same,Potency,KB-3-1,291 nM (active) and 235 nM (active)
same,Potency,NIH3T3,0.731 µM (active)
same,Potency,MCC-13,29.6 nM (active)
same,Potency,MCC-26,0.0372 µM (active)
same,Potency,MKL-1,0.0118 µM (active)
Cc1[nH]nc2ccc(-c3cncc(OC[C@@H](N)Cc4ccccc4)c3)cc12,Potency,CRL-7250,2.64 µM (active) and 5.8 µM (active)
same,Potency,HEK293,209 nM (active) and 651 nM (active)
same,Potency,HaCat [1],1.32 µM (active) and 411 nM (active)
same,Potency,KB-3-1,0.332 µM (active)
same,Potency,NIH3T3,3.72 µM (active) and 7.31 µM (active)
same,Potency,MCC-13,4180 nM (active)
same,Potency,MCC-26,6.62 µM (active)
same,Potency,MKL-1,1.87 µM (active)
CNC(=O)c1cc(Oc2ccc(NC(=O)Nc3cc(C(C)(C)C)nn3-c3ccc4ncccc4c3)c(F)c2)ccn1,Potency,CRL-7250,13.2 µM (active) and 18.4 µM (active)
same,Potency,HEK293,23.5 µM (active)
same,Potency,HaCat [1],7.31 µM (active)
same,Potency,KB-3-1,9.35 µM (active) and 5.17 µM (active)
same,Potency,NIH3T3,2.96 µM (active)
same,Potency,MCC-13,inactive
same,Potency,MKL-1,inactive
CN(C)CC=CC(=O)Nc1cc2c(Nc3ccc(F)c(Cl)c3)ncnc2cc1O[C@H]1CCOC1,Potency,CRL-7250,3.32 µM (active)
same,Potency,HEK293,1.32 µM (active)
same,max response,HaCat [1],-151%
same,Potency,KB-3-1,4.18 µM (active)
same,Potency,NIH3T3,3.72 µM (active)
same,Potency,MKL-1,14.8 µM (active)

# Reference: PubChem BioAssay (NCATS)
